Results on 17 molecules are retold here after PubChem BioAssay (NCATS).

Experiment [1] concerns the target Cellular tumor antigen p53 (Homo sapiens) (UniProt P04637). The experiment can be described thus: Primary qHTS for small molecule compounds that upregulate eGFP-tagged delta133p53alpha (in N-terminal) cells. (AID 2060322). Further: nearly all actives have a fitted effect of over 75% in size.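 On activation: cells pre-induced with doxycycline then dosed without doxycycline; series mostly up to about 56 µM; 0% = DMSO vehicle and 100% = reference activator.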 The conditions noted are these: NCI-H358 eGFP-delta133p53alpha fluorescence, 24 h; activation: stronger effect = higher value. In outline:
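NCI-H358 cells pre-induced 24 h with 10 ng/ml doxycycline for eGFP-delta133p53alpha, plated dox-free and exposed 24 h at 37C to titrated compounds. Fixed, Hoechst-stained; gated GFP peak intensity by laser scanning cytometry, normalized to DMSO (0%) and 57.5 uM 5-azacytidine (100%).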
A general note: Quantitative high-throughput screening tests each substance at several concentrations.

Experiment [2] in a line: BET inhibitor-based combinations targeting novel dependencies in MECOM-rearranged (r) AML: SET-2 cell line (AID 2202231). Further: nearly all actives have a fitted effect of over 35% in size.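 On viability: plate controls were DMSO treated cells for no effect and wells without cells for full effect.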 As to conditions: SET-2 AML cells viability, CellTiter-Glo luminescence, 48 h; viability: stronger effect = lower value, concentration not given here. Summed up:
(§1)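 Readout: CellTiter-Glo luminescence. Exposure: 48 h, 11 concentrations, 500 cells/well. Metric: AUC and within-line Z-AUC after DMSO/empty-well normalization.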
In general terms: In ATP-based viability assays light output follows the ATP content of the culture.

Experiment [3] in a line: BET inhibitor-based combinations targeting novel dependencies in MECOM-rearranged (r) AML: OCI-AML3 cell line (AID 2202232). Further: nearly all actives have a fitted effect of over 35% in size.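 On viability (% of control): series mostly up to about 46 µM; plate controls were DMSO vehicle wells for no effect and wells without cells for full effect.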 As to conditions: Potency: OCI-AML3 viability. In outline:
as §1

Experiment [4] can be described thus: BET inhibitor-based combinations targeting novel dependencies in MECOM-rearranged (r) AML: MV-4-11 cell line (AID 2202233). Further: nearly all actives have a fitted effect of over 45% in size.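 On viability, % of control: plate controls were DMSO for no effect and blank wells for full effect.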 In outline:
(§2)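 Seeding density was 500 cells/well, and drug exposure lasted 48 hr under standard culture conditions. Read-out used CellTiter-Glo reagent with a 15 min room-temperature incubation before luminescence measurement; AUC and Z-AUC summarize the normalized responses.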

Experiment [5] in a line: BET inhibitor-based combinations targeting novel dependencies in MECOM-rearranged (r) AML: HNT-34 cell line (AID 2202234). Further: nearly all actives have a fitted effect of over 35% in size.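 On viability (% of control): plate controls were vehicle wells for no effect and cell-free wells for full effect.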 Summed up: as §2
The nature of experiment [6]: BET inhibitor-based combinations targeting novel dependencies in MECOM-rearranged (r) AML: AML-191 cell line (AID 2202236; further: nearly all actives have a fitted effect of over 35% in size;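 on viability (% of control): plate controls were vehicle wells for no effect and wells without cells for full effect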). Summed up:
as §1

Experiment [7] is described as follows: BET inhibitor-based combinations targeting novel dependencies in MECOM-rearranged (r) AML: UCSD-AML1 cell line (AID 2202235). Further: nearly all actives have a fitted effect of over 40% in size.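 On viability (% of control): series mostly up to about 46 µM; plate controls were DMSO vehicle wells for no effect and blank wells for full effect.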 In outline: as §2
Experiment [8] in a line: BET inhibitor-based combinations targeting novel dependencies in MECOM-rearranged (r) AML: AML-194 cell line (AID 2202237; further: nearly all actives have a fitted effect of over 40% in size;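 on viability (% of control): plate controls were vehicle wells for no effect and wells without cells for full effect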). In outline:
as §1

Where “and” joins values, the source holds several entries; their conditions need not be identical. Equal values may be shown once. Inconclusive results are not listed. A number with no mark means an inactive call. Calls of active or inactive are those of the source. The call rests on the fitted dose curve; in most records, active means well fitted curve in the direction sought with a large enough effect; inconclusive means small, poorly fitted or top-dose-only effect, or another doubt; inactive means no such curve, though single readings can be large; an effect the other way counts as inactive or inconclusive.
Potency means the concentration at half of the fitted maximal effect.

Chain of Cellular tumor antigen p53 (Homo sapiens) (P04637 whole entry, looked up): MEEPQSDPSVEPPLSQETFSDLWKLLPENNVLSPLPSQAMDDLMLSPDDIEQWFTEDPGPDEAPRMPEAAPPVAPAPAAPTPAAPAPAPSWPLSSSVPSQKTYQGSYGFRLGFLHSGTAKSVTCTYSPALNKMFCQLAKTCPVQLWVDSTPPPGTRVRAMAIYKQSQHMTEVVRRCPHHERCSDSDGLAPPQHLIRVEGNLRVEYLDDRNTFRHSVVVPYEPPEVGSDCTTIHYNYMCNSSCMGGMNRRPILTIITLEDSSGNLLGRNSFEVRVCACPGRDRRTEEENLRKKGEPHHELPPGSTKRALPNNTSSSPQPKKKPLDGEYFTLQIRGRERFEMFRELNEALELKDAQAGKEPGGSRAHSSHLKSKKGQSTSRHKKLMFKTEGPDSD

Regarding `CC(C)Oc1cc(Nc2nc(N[C@@H](C)c3ccc(F)cn3)ncc2Cl)[nH]n1`, the Potency was 24300 nM (active) in experiment [1]; 18600 nM (active) in experiment [2]; 16600 nM (active) in experiment [3]; 93.4 nM (active) in experiment [4]; 16600 nM (active) in experiment [5]; 417 nM (active) in experiment [6].
Take `COc1c(N2CCNC(C)C2)c(F)cc2c(=O)c(C(=O)O)cn(C3CC3)c12` (configuration not stated): the activation in experiment [1] was 12.6% and 24.5%. The viability in experiment [2] was 100%. Besides, the Potency result in experiment [3], in experiment [4], in experiment [5], in experiment [7], in experiment [6] and in experiment [8] was “inactive” in each case.
Regarding `Cc1ccc2c(=O)c3cccc(CC(=O)O)c3oc2c1C`, the activation in experiment [1] was 16.3%. The viability in experiment [2] is 108%. The Potency entry in experiment [3], in experiment [4], in experiment [5], in experiment [7], in experiment [6] and in experiment [8] was “inactive” in each case.
Take `CCOC(=O)C=C[C@H](C[C@@H]1CCNC1=O)NC(=O)[C@@H](CC(=O)[C@@H](NC(=O)c1cc(C)on1)C(C)C)Cc1ccc(F)cc1`: in experiment [1], the activation was 17.3%. Moreover, the viability in experiment [2] is 120%. Further, the Potency result in experiment [3], in experiment [4], in experiment [5], in experiment [7] and in experiment [8] was “inactive” each time.
Regarding `CN(C)c1ccc(C(=C2C=CC(=[N+](C)C)C=C2)c2ccc(N(C)C)cc2)cc1`, in experiment [1], the activation was -20.9%. Besides, the Potency in experiment [2] is 1050 nM (active); in experiment [3] it was 1320 nM (active); in experiment [4] it was 662 nM (active); in experiment [5], 934 nM (active); in experiment [7], 1050 nM (active); in experiment [6], 1180 nM (active). Moreover, the Potency in experiment [8] is 934 nM (active).
With `COC[C@H](NC(=O)c1cnc(C)s1)C(=O)N[C@@H](COC)C(=O)N[C@@H](Cc1ccccc1)C(=O)[C@@]1(C)CO1`, the Potency is 17200 nM (active) in experiment [1]; 166 nM (active) in experiment [2]; 93.4 nM (active) in experiment [3]; 83.3 nM (active) in experiment [4]; 93.4 nM (active) in experiment [5]; 132 nM (active) in experiment [7]. In addition, the Potency is 186 nM (active) in experiment [6] and 332 nM (active) in experiment [8].
As to `O=C(O)C(O)Cc1ccc(O)c(O)c1` (configuration not stated), in experiment [1], the activation is -12.6%. In addition, in experiment [2], the viability was 99.8%. In addition, the Potency entry in experiment [3], in experiment [4], in experiment [5], in experiment [7], in experiment [6] and in experiment [8] was “inactive” throughout.
Regarding `O=C(NC1CCNCC1)c1[nH]ncc1NC(=O)c1c(Cl)cccc1Cl`, the Potency is 685 nM (active) in experiment [1]; 11800 nM (active) in experiment [2]; 1050 nM (active) in experiment [3]; 662 nM (active) in experiment [4]; 1050 nM (active) in experiment [5]; 1320 nM (active) in experiment [7]. Further, the Potency is 2090 nM (active) in experiment [6] and 2630 nM (active) in experiment [8].
Take `O=C(NCCS(=O)(=O)c1ccc(C(F)(F)F)cn1)c1ccc(Cl)cc1`: the activation in experiment [1] was 6.23%. Also, in experiment [2], the viability is 108%. For the same molecule, the Potency entry in experiment [3], in experiment [4], in experiment [5], in experiment [6] and in experiment [8] was “inactive” throughout.
Take `COc1cc2c(cc1OC)[C@@H]1C(=O)c3ccc4c(c3O[C@@H]1CO2)C=CC(C)(C)O4`: the activation in experiment [1] is -3.86%. The Potency in experiment [2] is 13200 nM (active); in experiment [3] it was 525 nM (active); in experiment [4], 6610 nM (active); in experiment [5], 23500 nM (active); in experiment [6] it was 9340 nM (active); in experiment [8], 20900 nM (active).
With `O=S(=O)(O)CCS`, the activation in experiment [1] is 32.2% and 4.28%. The viability in experiment [2] was 120%. For the same molecule, the Potency entry in experiment [3], in experiment [4], in experiment [5], in experiment [7], in experiment [6] and in experiment [8] was “inactive” throughout.
In the case of `CN(N=O)C(=O)N[C@@H]1[C@@H](O)[C@H](O)[C@@H](CO)O[C@@H]1O`, the activation in experiment [1] was -14.1%. The viability in experiment [2] is 101%. Also, the Potency entry in experiment [3], in experiment [4], in experiment [5], in experiment [7] and in experiment [8] was “inactive” throughout.
Take `O=C(O)c1cn(C2CC2)c2cc(N3CCNCC3)c(F)cc2c1=O`: the activation in experiment [1] was 6.67%. Further, the viability in experiment [2] is 109%. Besides, the viability (% of control) in experiment [3] is 109% [at 8.46 µM]; in experiment [5] it was 97.3% [at 8.46 µM]; in experiment [7], 101% [at 8.46 µM]; in experiment [6], 102% [at 8.46 µM]; in experiment [8], 113% [at 8.46 µM]. For the same molecule, in experiment [4], the viability, % of control is 112% [at 8.46 µM].
As to `Cc1cc(=O)oc2cc(O)ccc12`, the activation in experiment [1] is -17.5% and -1.39%. Moreover, the viability in experiment [2] is 111%. Moreover, the Potency result in experiment [3], in experiment [4], in experiment [5], in experiment [7], in experiment [6] and in experiment [8] was “inactive” throughout.
Take `Cn1cc(C2=C(c3c4n(c5ccccc35)CCC(CN)C4)C(=O)NC2=O)c2ccccc21` (configuration not stated): the Potency was 27300 nM (active) in experiment [1], 4810 nM (active) in experiment [4] and 5390 nM (active) in experiment [5]. Further, the viability in experiment [2] is 103%. The viability (% of control) is 88.4% [at 8.46 µM] in experiment [3], 97.4% [at 8.46 µM] in experiment [7] and 98.9% [at 8.46 µM] in experiment [8].
As to `OC[C@@H](O)[C@@H](O)[C@H](O)[C@@H](O)CO`, the activation in experiment [1] was 6.34%. Besides, the viability in experiment [2] is 117%. In addition, the Potency entry in experiment [3], in experiment [4], in experiment [5], in experiment [6] and in experiment [8] was “inactive” each time.
Take `CC(C)(Cc1ccc2ccccc2c1)NC[C@@H](O)COc1cccc(Cl)c1C#N`: the activation in experiment [1] is 19.8%. Further, the Potency in experiment [2] was 18600 nM (active); in experiment [3], 16600 nM (active); in experiment [4], 16600 nM (active); in experiment [5], 16600 nM (active); in experiment [6], 10500 nM (active); in experiment [8], 10500 nM (active).

For orientation: viability means a read-out of living cells in per cent, often relative to untreated cells.
